# Source: PubChem BioAssay
# Sampled rows, rich in hits. Any-hit rate of the full collection: about 32%.
# PostGolgi ctrl = growth inhibition of yeast control strain, primary screen, counter-screen for post-Golgi transport modulator project; efflux-deficient yeast background strain, growth absorbance A615, 16 h; inhibition, % at 10 µM; 98,000 tested, 5% active; AID 738, 2007
# CYP2C19 activ = human CYP2C19 activators, primary screen, biochemical, luminescence; recombinant CYP2C19, luciferin-H EGE luminescence; active compounds read high; 0 = fully inhibited enzyme, 1 = untreated enzyme; 96,000 tested, under 10 active; Cytochrome P450 2C19 (Homo sapiens), P33261; activation factor at 5 µM;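 active = activation factor of at least 2 at 5 µM in the primary screen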
# Target sequence (P33261 whole entry, looked up): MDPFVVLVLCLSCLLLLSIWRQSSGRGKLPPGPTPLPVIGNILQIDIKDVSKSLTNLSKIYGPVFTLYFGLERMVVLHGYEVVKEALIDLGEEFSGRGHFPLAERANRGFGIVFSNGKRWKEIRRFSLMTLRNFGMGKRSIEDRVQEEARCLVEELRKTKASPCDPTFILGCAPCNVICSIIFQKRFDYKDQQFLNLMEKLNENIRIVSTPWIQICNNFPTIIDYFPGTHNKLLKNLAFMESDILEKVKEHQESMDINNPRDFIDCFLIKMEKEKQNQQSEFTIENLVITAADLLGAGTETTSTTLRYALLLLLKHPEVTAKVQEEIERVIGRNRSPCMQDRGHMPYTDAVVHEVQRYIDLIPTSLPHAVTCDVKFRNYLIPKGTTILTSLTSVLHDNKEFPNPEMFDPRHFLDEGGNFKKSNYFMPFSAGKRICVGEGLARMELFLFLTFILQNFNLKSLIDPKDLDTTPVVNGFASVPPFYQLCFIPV
# CYP2C9 inhib = blockers of cytochrome P450 2C9 activity – biochemical, luminescence, ADME assay, primary screen; P11712; CYP2C9 Supersomes, luciferin-H conversion; inhibition, % at 5 µM; 96,000 tested, 20% active; AID 777, 2007;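 active = blocking of liver enzyme CYP2C9 beyond about 50% at 5 µM, limit read from the data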
# CYP2C19 inh = blockers of cytochrome P450 2C19 activity – biochemical, luminescence, ADME assay, primary screen. CYP2C19 Supersomes, luciferin-H EGE luminescence, 30 min. inhibition, % at 5 µM. 96,000 tested, 21% active. AID 778, 2007;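 active = CYP2C19 inhibition above a set limit at 5 µM in the primary screen, cut at about 50% in these data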
# PostGolgi yeast = phenotypic screen on post-Golgi transport, primary screen. post-Golgi transport phenotypic cell assay. inhibition, % at 10 µM. 98,000 tested, 0.9% active. AID 739, 2007;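 also: yeast cells grown in 1536-well plates; yeast grown about 18 h at 30C before absorbance read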
# CYP2C9 act = human CYP2C9 activators, primary screen, biochemical, luminescence | Cytochrome P450 2C9 (Homo sapiens), P11712 | recombinant CYP2C9, luciferin-H conversion; active compounds read high; factor 1 = untreated enzyme, 0 = blocked | activation factor at 5 µM | 96,000 tested, 1.4% active;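 active = activation factor of 2 or more for CYP2C9 at a 5 µM dose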
# Hits are given with their value; - = inactive; . = not tested or not shown. Rule as the data show it, unless noted: active = inhibition above about 30%; inactive = the rest.
SMILES,PostGolgi ctrl,CYP2C19 activ,CYP2C9 inhib,CYP2C19 inh,PostGolgi yeast,CYP2C9 act
CCCN1Cc2cccc(C(=O)Nc3ccc(CC)cc3)c2C1=O,-,-,-,-,-,-
COc1ccc2c(Cl)c(C(=O)NN)sc2c1,-,-,56.5,81.7,-,-
CC(=O)c1nn(-c2cccc(Cl)c2)cc1C(=O)c1ccco1,-,-,-,-,-,-
Oc1ccc(-c2nccc(-c3cccs3)n2)cc1,-,-,68,-,-,-
COc1ccc(S(=O)(=O)n2ccnc2)c2cccnc12,-,-,53,56,-,-
COc1ccc(CNCCSc2nnnn2C)cc1OC,-,-,-,-,-,-
COc1cccc(CSc2nc3sc(C)c(C)c3c(=O)n2Cc2ccco2)c1,-,-,78.0,56.2,-,-
CCOC(=O)CSc1nc2c(c(=O)n(C)c(=O)n2C)n1CCCc1ccccc1,-,-,73,57,-,-
COc1ccc(NC(=O)C2CCC(N3C(=O)C4C5C=CC(C5)C4C3=O)CC2)cc1 (stereo not given),-,-,-,-,-,-
O=C1C2C3C=CC(CO)(O3)C2C(=O)N1c1ccccc1-c1ccccc1 (stereo not given),-,-,-,-,-,-
CCCN1Cc2cccc(C(=O)Nc3ccc4c(c3)OCCO4)c2C1=O,36,-,92,81,-,-
COC(=O)c1nn(-c2ccccc2)c(Sc2ccc(C)cc2)c1/C=N/O,-,-,-,-,-,-
CCC1CCCCN1c1nc(-c2ccncc2)nc2ccccc12 (stereo not given),75,-,100,99,-,-
COC(=O)c1cc2c(s1)-c1ccccc1OC2,-,-,-,65,-,-
CCn1c(NC(=S)Nc2ccccc2)nc2ccccc21,-,-,-,-,-,-
Cc1ccc2nc(SCCCCOc3ccccc3)[nH]c2c1,-,-,72,63,-,-
C=CCc1c(C)c(C#N)c2nc3ccccc3n2c1NCCN(C)C,73.7,-,-,-,81.6,-
c1ccc(-c2oc3ncnc(NCCCn4ccnc4)c3c2-c2ccccc2)cc1,66,-,99,98,-,-
CCCCOC(=O)CSc1nc(N)c(C#N)c(-c2ccc(OC)cc2)c1C#N,-,-,-,-,-,-
O=C(CN1CCN(Cc2ccccc2)CC1)NC(=O)NCc1ccco1,-,-,-,-,-,-
CN(C)c1ccc(NC(=O)CSc2nc3ccccc3c(=O)n2C2CCCCC2)cc1,-,-,69,-,-,-
O=c1c2ccccc2sn1-c1ccc(S(=O)(=O)N2CCCC2)cc1,-,-,75.3,-,-,-
C1=C(c2ccccc2)Nc2nnnn2C1c1cccs1 (stereo not given),-,-,-,-,-,-
COc1ccc(OC)c(NC(=O)Cn2cc(C#N)c3cc(Br)ccc32)c1,-,-,99.4,92.9,-,-
Cc1cc(=O)oc2cc(OCC(=O)N3c4ccccc4CC3C)ccc12 (stereo not given),-,-,-,-,-,-
SMILES,PostGolgi ctrl,CYP2C19 activ,CYP2C9 inhib,CYP2C19 inh,PostGolgi yeast,CYP2C9 act
O=C(Nc1nc(-c2cccs2)cs1)c1ccc(S(=O)(=O)N2CCCC2)cc1,-,-,57,-,-,-
CC(C)C(NS(=O)(=O)c1cccc2nsnc12)C(=O)NCc1ccc2c(c1)OCO2 (stereo not given),-,-,59,-,-,-
Cc1cc(C)cc(N2C(=O)CSC2c2cccs2)c1 (stereo not given),-,-,-,58,-,-
CC(C)N1C(=O)CCC1C(=O)N1CCCc2ccccc21 (stereo not given),-,-,-,-,-,-
O=C(Nc1cccc(-c2cnc3ccccc3n2)c1)c1ccccc1,-,-,-,-,-,-
CSc1nc(C)c2c(n1)OC(CN1C(=O)c3ccccc3C1=O)C2 (stereo not given),.,-,-,-,.,-
Cc1ccc(OCCNC(=O)c2cc(-n3cnnc3)ccc2Cl)cc1C,-,-,-,-,-,-
NC(=O)CSc1nnc(Cc2cccs2)n1C1CCCCC1,-,-,-,-,-,-
Cc1ccc(C(=O)OCc2ccc3c(c2)OCO3)cc1S(=O)(=O)N1CCCCC1,-,-,95,79,-,-
COc1ccc(CN2CC(C(=O)NCCc3ccc(C)cc3)CC2=O)cc1 (stereo not given),-,-,-,-,-,-
CCOc1ccccc1C1NC(=O)NC(C)=C1C(=O)OC1CCCCC1 (stereo not given),-,-,-,-,-,-
Cc1ccc2nc(NC(=O)CCNS(=O)(=O)c3ccc(Br)s3)sc2c1,42,-,-,-,-,-
COc1ccc(NC(=O)CN2CCN(CC(=O)Nc3ccccc3Cl)CC2)c(OC)c1,-,-,73.7,97.7,-,-
Cc1ccc(OCc2nn3c(-c4n[nH]c5c4CCC5)nnc3s2)cc1,.,-,-,-,.,-
Cc1ccccc1NC(=O)Nc1ccccc1C(=O)NCc1ccccc1,-,-,59,-,-,-
CCOC(=O)Cc1csc(NC(=O)COc2ccccc2OC)n1,-,-,-,-,-,-
CCCn1c(SCC(=O)c2cc(C)c(C)cc2C)n[nH]c1=O,-,-,73.9,-,-,-
Cc1cccc(S(=O)(=O)Nc2cccc(-c3cn4ccsc4n3)c2)c1,46.1,-,90.8,79.7,-,-
O=S(=O)(Nc1cccc2cn[nH]c12)c1ccc(F)cc1,-,-,-,82.1,-,-
CC(=O)Nc1ccc(S(=O)(=O)N2CCN(C)CC2)cc1,-,-,-,-,-,-
Cc1c(C(=O)NC2CCCCC2)oc2c1C(=O)CC(C)(C)C2,-,-,-,-,-,-
Cc1[nH]c2ccccc2c1C(=O)CN1CCCCC1C (stereo not given),-,-,-,-,-,-
CCOC(=O)C1CCN(C(=O)CN(c2cccc(OC)c2)S(=O)(=O)c2ccccc2)CC1,-,-,-,-,-,-
Nc1c(C(=O)NCc2ccco2)nnn1Cc1ccccc1,-,-,-,-,-,-
Clc1ccc(Cn2ncc3c(N4CCOCC4)ncnc32)cc1,-,-,-,67.1,-,-
Cc1ccc(S(=O)(=O)c2nc(Nc3nccs3)sc2Cl)cc1,52,-,60,68,-,-
c1ccc(N2CCN(c3nc4ccccc4n4nnnc34)CC2)cc1,-,-,-,-,-,-
CC(NCc1ccc(N(C)C)cc1)C1CC2CCC1C2 (stereo not given),-,-,-,86.0,-,-
CC(C)(C)c1ccc(OCCC(=O)NC2=NCCS2)cc1,-,-,-,-,-,-
